# Shown are actives, neighbours in structure and some others; about 10% of the full set was active somewhere.
# JMJD2A Tudor = JMJD2A Tudor domain (human) inhibition; Potency, µM (top dose mostly 114 µM), most hits filed as inhibitors; hit rate 4.4% among 390,000; AlphaScreen JMJD2A-Tudor / H3K4me3 peptide binding; also: nearly all actives have a fitted effect of over 50% in size
# BAZ2B block = inhibitors of human BAZ2B bromodomain | Q9UIF8 | AlphaScreen BAZ2B-H3K14Ac peptide displacement | Potency, µM (doses to about 114 µM), usual class: inhibitors | hit rate 4.4% among 360,000; also: nearly all actives have a fitted effect of over 60% in size
#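 BAZ2B (50 nM) with biotin-H3(5-23)K14Ac peptide (50 nM) in PBS pH 7.4, 0.01% Tween-20, preformed 30 min, then compound 30 min at room temperature; top concentration 110uM. AlphaScreen streptavidin donor/nickel chelate acceptor beads (10 ug/mL final), 20 min dark, signal read.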
# HP1b binding inh = blocks HP1-beta chromodomain binding to methylated histone tails. P83916. Potency, µM (top dose mostly 114 µM), most hits filed as inhibitors. hit rate 0.56% among 390,000. AlphaScreen HP1-beta / biotin-H3K9me3 peptide binding; also: nearly all actives have a fitted effect of over 70% in size
#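 HP1-beta protein (50 nM final) preincubated 30 min at room temperature with biotinylated H3(1-18)K9me3 peptide (50 nM) in PBS pH 7.4, 0.01% Tween-20, then compound added for 30 min. AlphaScreen streptavidin donor/nickel chelate acceptor beads (10 ug/mL final), 30 min dark, luminescence read.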
# G9a inh = inhibitors of human histone lysine methyltransferase G9a; hit rate 8.8% among 350,000; Potency, µM (highest dose often 102 µM), usual class: inhibitors; AID 504332; G9a H3K9 monomethylation, AlphaScreen, 2 h; Q96KQ7; also: nearly all actives have a fitted effect of over 75% in size
#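 AlphaScreen read-out: biotin-H3K9 peptide (500 nM) methylation by 20 nM enzyme with 20 uM SAM, 2 h at room temperature after 15 min compound preincubation; anti-monomethyl H3K9 antibody plus donor/acceptor beads, 10 min dark.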
# CtBP-E1A blk = CtBP/E1A binding inhibition | AID 651724 | AlphaScreen GST-E1A/His-CtBP binding, 1536-well; stronger effect = lower value | activity change, % (concentration not given with the values) | hit rate 0.49% among 340,000; in the data active = activity change below about -65%; inconclusive = mostly about -30% to -63%
#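 Protein mix (5X: 125 nM each GST-E1A, His-CtBP) was incubated with pinned compound 2 h at 37 deg C in dark, in 50 mM Tris pH 8.0 buffer with 300 mM NaCl. Glutathione donor and nickel acceptor beads followed; AlphaScreen signal read after 1 h.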
# Six1-Eya2 blk = inhibitors of human Six1/Eya2 interaction | Q15475+O00167 | AlphaScreen GST-Six1/His-Eya2 binding, biochemical; stronger effect = lower value | activity change, % (test concentration not listed) | hit rate 0.56% among 360,000 | AID 651725; in the data active = activity change below about -65%; inconclusive = mostly about -30% to -63%
#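 GST-Six1 + His-Eya2 (5X stock: 250/500 nM); Tris pH 8.0, 300 mM NaCl, 0.05% BSA, 0.02% Tween 20; GSH donor/Ni acceptor beads; 1 h 37 °C dark; AlphaScreen readout.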
# Hits are given with their value; – = inactive; ? = inconclusive; · = no result given; [ ] = another dose, or the depositor's remark. Unless noted, calls follow the shape of the dose curve; as a rule, active = well fitted inhibition curve with a large enough effect; inconclusive = small, poorly fitted or top-dose-only effect; inactive = no such curve, though single readings can be large or run the other way.
SMILES,JMJD2A Tudor,BAZ2B block,HP1b binding inh,G9a inh,CtBP-E1A blk,Six1-Eya2 blk
CC1CCCCC1NC(=O)CSc1ccsc1[N+](=O)[O-] (stereo not drawn),–,–,–,–,–,–
C=CCOC(=O)C1=C(C)NC(SCC(=O)NC(=O)OCC)=C(C#N)C1c1cccnc1 (stereo not drawn),–,–,–,50µM,–,–
Cn1c(-c2cnn(-c3ccccc3)c2-n2cccc2)n[nH]c1=S,8.9µM,–,–,8.9µM,·,–
COc1ccc(OC)c(NC(=O)c2cc3ccccc3o2)c1,–,–,–,–,–,–
O=C(CSc1ccc2ccccc2c1)NCCCN1CCCC1=O,–,–,–,?,·,–
Cc1csc(Nc2ccccc2)[n+]1-c1ccccc1,22µM,45µM,28µM,10µM,?,–
Cc1ccc(-c2nc3ccccc3c(=O)n2N)cc1,–,–,–,–,·,–
Cc1ccc(NC(=O)c2cnn3c(C(F)F)cc(-c4ccccc4)nc23)c(C)c1,–,–,–,–,·,·
Fc1ccc(C2=CC(c3ccc(Br)o3)n3ncnc3N2)cc1 (stereo not drawn),31.6µM,–,–,8.91µM,–,–
N#C/C(=C\c1ccc(-c2cccc(Cl)c2)o1)C(=O)Nc1cccc(C(F)(F)F)c1,–,–,–,–,·,·
CCn1c(O)c(N=NC(=O)CNc2ccc(C)cc2)c2ccccc21,56.2µM,31.6µM,?,?,–,–
CCN(CC)CCNC(=O)c1ccc(NS(C)(=O)=O)cc1,·,·,·,–,·,·
O=C(Cc1nnc(CNC(=O)c2ccccc2)o1)Nc1cc(C(F)(F)F)ccc1Cl,–,·,·,·,·,·
Cc1nnc(SCc2nc3sc(C(=O)O)c(C)c3c(=O)[nH]2)s1,31.6µM,–,–,·,–,–
COc1ccc(/C=C2/CC/C(=C\c3ccc(OC)c(OC)c3OC)C2=O)c(OC)c1OC,?,?,–,7.9µM,–,–
Cc1ccc(C)c(NC(=S)N2CCN(c3ccccn3)CC2)c1,–,–,–,·,·,–
COc1cccc(Cn2ccn(-c3ccc(F)cc3)c(=O)c2=O)c1,–,–,–,–,·,·
CC(=O)n1c2ccccc2c2nc(NC(C)C)sc21,50µM,50µM,?,?,–,–
CC(C)Nc1cccnc1N1CCN(C(=O)c2cc3cc(NS(C)(=O)=O)ccc3[nH]2)CC1,·,·,·,–[12.7 µM],·,·
CCOC(=O)CCCNC(=O)COC(=O)[C@@H]1CCCN1S(=O)(=O)c1ccc(Cl)cc1,–,–,–,50µM,–,–
CN(C)c1ccc(N=Cc2nc(-c3ccccc3)oc2OC(=O)c2cccc(Br)c2)cc1,?,35µM,–,32µM,–,–
COc1ccc(CN2CCN(Cc3ccco3)CC2)c(OC)c1,3.16µM,39.8µM,?,39.8µM,–,–
O=C(NCc1cccs1)c1ccc(CSc2nc3cccnc3n2Cc2ccccc2F)cc1,5.62µM,8.91µM,?,2.51µM,·,·
COc1ccc(-c2cc(C3CCN(Cc4cccc(C(F)(F)F)c4)CC3)[nH]n2)cc1,?,?,–,?,–,–
CC1CCCCC1NC(=O)CNC(=O)c1cccs1 (stereo not drawn),–,–,–,14µM,–,–
SMILES,JMJD2A Tudor,BAZ2B block,HP1b binding inh,G9a inh,CtBP-E1A blk,Six1-Eya2 blk
S=c1[nH]nc(CSc2nc3ccccc3s2)n1Cc1ccccc1,?,–,–,3.2µM,–,–
Cc1cc(C(F)(F)F)nn1Cc1n[nH]c(=S)n1-c1cccc(Cl)c1,?,–,–,25µM,–,–
CCCn1c(SC(C)C(=O)O)nc2ccccc21 (stereo not drawn),?,?,–,–[12.7 µM],–,–
COc1ccc(N2CCn3c2nc2c3c(=O)n(CCc3ccccc3)c(=O)n2C)cc1,·,–,·,–,·,·
O=C(NCCCO)c1cc2c(cn1)[nH]c1ccccc12,–,?,–,–,–,–
O=C(CSc1nnc(CNC(=O)c2c(F)cccc2Cl)o1)Nc1cccc(F)c1,–,–,–,–,·,·
C/C(=N/Nc1ccccc1C(=O)O)c1cccs1,–,?,–,?,–,–
CCc1cccc(NC(=O)CCNS(=O)(=O)c2ccc3c(c2)CCN3C(C)=O)c1,–,·,–,–,·,·
CCC(C(=O)Nc1nc(C)cs1)c1ccccc1 (stereo not drawn),50µM,–,–,–,–,–
